From article PMC7862700, “An all-to-all approach to the identification of sequence-specific readers for epigenetic DNA modifications on cytosine”

Tests used:
Assay in all cases: DAPPL (digital affinity profiling via proximity ligation, sequencing); 10 mM Tris-HCl pH 7.5, 50 mM NaCl, 1 mM DTT, 4% glycerol, room temperature, 30 min; GST-TFs on glutathione beads, 16-mer random dsDNA library, 0.1% formaldehyde crosslink after washing; high values mean tight binding
[1] = target: T1, FLI1 (Homo sapiens, UniProt Q01543 1-452); details: protein: recombinant; tags: N-terminal GST; dsDNA, one strand shown
T1 sequence: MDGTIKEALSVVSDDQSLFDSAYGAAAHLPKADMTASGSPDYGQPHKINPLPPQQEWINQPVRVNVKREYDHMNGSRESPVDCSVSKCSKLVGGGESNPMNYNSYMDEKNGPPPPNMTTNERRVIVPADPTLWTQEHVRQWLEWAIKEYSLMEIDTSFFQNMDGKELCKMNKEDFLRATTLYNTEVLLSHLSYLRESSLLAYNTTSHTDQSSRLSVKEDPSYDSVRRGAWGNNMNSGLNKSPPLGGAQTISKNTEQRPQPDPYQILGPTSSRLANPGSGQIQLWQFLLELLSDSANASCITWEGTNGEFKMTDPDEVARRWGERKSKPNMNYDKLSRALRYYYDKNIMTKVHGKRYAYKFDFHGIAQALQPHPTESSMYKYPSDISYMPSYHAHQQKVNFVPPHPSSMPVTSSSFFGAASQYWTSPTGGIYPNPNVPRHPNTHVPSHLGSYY
Summary of the method: (§1)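 Binding signal is given per hexamer as its read frequency for a factor divided by its frequency in the tag-only sample. GST-fused human transcription factors were expressed in yeast, captured on glutathione beads, barcoded with DNA and pooled with that sample, then incubated with 200 nmole of a 16-mer random double-stranded DNA library in Tris/NaCl/DTT/glycerol buffer for 30 min at room temperature. The pools were then washed, crosslinked, proximity-ligated, amplified by PCR and sequenced on an Illumina NextSeq500.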

[2] = target: T2, ELK1 (Homo sapiens, UniProt P19419 1-428); details: protein: recombinant; tags: N-terminal GST; dsDNA, one strand shown
T2 sequence: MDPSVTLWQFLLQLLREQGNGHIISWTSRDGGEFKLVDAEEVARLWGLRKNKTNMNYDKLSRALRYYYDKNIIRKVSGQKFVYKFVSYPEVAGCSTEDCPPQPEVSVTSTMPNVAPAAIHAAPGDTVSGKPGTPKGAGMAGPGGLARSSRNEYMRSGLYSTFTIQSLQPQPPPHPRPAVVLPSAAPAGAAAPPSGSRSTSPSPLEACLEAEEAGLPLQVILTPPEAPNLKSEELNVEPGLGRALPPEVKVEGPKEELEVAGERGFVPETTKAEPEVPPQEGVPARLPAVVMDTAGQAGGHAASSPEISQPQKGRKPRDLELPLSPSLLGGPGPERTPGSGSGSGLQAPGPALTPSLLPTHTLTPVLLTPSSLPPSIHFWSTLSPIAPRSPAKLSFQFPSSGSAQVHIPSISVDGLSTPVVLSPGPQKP
Summary of the method: as §1

[3] = target: T3, GABPA (Homo sapiens, UniProt Q06546 1-454); details: protein: recombinant; tags: N-terminal GST; dsDNA, one strand shown
T3 sequence: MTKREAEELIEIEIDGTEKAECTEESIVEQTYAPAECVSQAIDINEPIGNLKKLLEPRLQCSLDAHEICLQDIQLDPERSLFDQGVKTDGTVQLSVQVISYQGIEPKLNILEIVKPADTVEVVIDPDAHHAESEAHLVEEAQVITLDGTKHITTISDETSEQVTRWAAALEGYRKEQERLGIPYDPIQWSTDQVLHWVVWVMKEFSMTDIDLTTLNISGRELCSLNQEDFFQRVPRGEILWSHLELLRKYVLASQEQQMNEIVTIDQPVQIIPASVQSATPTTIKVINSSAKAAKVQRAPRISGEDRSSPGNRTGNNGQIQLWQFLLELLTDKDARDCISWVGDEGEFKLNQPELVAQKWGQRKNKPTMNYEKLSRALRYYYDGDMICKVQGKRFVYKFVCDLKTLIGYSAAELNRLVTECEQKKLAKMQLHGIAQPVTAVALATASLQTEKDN
Summary of the method: as §1

[4] = target: T4, ERG (Homo sapiens, UniProt P11308 1-479); details: protein: recombinant; tags: N-terminal GST; dsDNA, one strand shown
T4 sequence: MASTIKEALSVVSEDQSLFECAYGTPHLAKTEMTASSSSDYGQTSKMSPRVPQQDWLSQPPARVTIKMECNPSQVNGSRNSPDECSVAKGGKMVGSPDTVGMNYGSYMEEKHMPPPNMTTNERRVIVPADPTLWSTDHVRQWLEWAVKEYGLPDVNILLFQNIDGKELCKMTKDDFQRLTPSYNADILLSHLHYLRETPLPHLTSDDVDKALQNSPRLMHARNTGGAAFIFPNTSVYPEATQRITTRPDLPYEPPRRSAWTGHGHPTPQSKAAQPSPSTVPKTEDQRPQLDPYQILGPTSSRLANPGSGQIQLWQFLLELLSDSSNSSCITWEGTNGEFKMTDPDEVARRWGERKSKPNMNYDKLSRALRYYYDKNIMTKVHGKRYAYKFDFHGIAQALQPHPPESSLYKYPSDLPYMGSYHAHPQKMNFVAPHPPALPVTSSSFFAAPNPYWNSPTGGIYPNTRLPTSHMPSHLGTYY
Summary of the method: as §1

[5] = target: ELF1 (Homo sapiens, UniProt P32519 1-619); details: protein: recombinant; tags: N-terminal GST; dsDNA, one strand shown
ELF1, sequence (P32519 whole entry): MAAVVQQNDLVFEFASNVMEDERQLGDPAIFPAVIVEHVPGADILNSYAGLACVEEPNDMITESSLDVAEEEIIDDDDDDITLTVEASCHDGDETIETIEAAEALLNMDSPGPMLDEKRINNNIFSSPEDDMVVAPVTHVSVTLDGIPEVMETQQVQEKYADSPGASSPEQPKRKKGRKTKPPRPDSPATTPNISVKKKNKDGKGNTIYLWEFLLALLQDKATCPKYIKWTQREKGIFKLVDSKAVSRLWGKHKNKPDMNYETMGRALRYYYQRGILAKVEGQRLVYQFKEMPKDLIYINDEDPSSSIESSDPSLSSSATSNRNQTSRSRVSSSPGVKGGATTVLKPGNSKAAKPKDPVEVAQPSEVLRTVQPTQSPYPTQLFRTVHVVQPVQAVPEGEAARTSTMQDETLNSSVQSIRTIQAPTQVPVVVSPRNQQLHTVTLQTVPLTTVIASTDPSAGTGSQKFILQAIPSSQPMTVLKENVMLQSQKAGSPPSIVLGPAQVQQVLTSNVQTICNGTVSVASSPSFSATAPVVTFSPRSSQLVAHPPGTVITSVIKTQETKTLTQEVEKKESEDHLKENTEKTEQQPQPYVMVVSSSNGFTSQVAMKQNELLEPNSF
Summary of the method: as §1

[6] = target: T5, EHF (Homo sapiens, UniProt Q9NZC4 1-300); details: protein: recombinant; tags: N-terminal GST; dsDNA, one strand shown
T5 sequence: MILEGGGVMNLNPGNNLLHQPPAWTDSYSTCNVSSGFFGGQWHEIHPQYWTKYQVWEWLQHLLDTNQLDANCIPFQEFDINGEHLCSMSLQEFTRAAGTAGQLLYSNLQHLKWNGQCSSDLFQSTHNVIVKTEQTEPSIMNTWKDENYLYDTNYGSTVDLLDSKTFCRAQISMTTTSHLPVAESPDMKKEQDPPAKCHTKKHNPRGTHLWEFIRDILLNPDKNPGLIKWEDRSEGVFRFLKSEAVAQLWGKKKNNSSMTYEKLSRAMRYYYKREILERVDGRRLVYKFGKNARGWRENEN
Summary of the method: as §1

[7] = target: SPI1 (Homo sapiens, UniProt P17947 1-270); details: protein: recombinant; tags: N-terminal GST; dsDNA, one strand shown
Summary of the method: as §1

[8] = target: SPIB (Homo sapiens, UniProt Q01892 1-262); details: protein: recombinant; tags: N-terminal GST; dsDNA, one strand shown
SPIB, sequence (Q01892 whole entry): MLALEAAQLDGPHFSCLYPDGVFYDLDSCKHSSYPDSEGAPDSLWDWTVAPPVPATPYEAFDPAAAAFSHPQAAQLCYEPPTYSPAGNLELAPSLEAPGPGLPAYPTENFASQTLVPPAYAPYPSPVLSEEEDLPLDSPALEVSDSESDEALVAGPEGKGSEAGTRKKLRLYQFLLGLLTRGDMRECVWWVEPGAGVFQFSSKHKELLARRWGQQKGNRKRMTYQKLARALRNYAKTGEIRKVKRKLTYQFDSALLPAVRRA
Summary of the method: as §1

[9] = target: T6, ELK3 (Homo sapiens, UniProt P41970 1-407); details: protein: recombinant; tags: N-terminal GST; dsDNA, one strand shown
T6 sequence: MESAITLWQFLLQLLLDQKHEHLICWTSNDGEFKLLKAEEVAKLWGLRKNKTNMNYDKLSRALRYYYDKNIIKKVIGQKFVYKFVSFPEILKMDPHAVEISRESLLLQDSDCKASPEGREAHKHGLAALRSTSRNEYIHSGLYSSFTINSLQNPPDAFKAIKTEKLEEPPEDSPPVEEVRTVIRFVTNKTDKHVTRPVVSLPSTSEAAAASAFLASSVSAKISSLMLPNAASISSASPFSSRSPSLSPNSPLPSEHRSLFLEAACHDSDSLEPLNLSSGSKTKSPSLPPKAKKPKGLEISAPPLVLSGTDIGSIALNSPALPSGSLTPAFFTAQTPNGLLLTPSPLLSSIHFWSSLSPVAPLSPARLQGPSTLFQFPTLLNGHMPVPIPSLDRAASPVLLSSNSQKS
Summary of the method: as §1

[10] = target: T7, FEV (Homo sapiens, UniProt Q99581 1-238); details: protein: recombinant; tags: N-terminal GST; dsDNA, one strand shown
T7 sequence: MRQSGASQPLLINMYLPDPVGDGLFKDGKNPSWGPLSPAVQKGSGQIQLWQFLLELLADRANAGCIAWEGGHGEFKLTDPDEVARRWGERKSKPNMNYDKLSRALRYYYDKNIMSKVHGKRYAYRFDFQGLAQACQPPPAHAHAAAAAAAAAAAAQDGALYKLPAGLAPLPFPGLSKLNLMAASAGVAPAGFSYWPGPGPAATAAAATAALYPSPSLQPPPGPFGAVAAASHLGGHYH
Summary of the method: as §1

[11] = target: ETV5 (Homo sapiens, UniProt P41161 1-510); details: protein: recombinant; tags: N-terminal GST; dsDNA, one strand shown
ETV5, sequence (P41161 whole entry): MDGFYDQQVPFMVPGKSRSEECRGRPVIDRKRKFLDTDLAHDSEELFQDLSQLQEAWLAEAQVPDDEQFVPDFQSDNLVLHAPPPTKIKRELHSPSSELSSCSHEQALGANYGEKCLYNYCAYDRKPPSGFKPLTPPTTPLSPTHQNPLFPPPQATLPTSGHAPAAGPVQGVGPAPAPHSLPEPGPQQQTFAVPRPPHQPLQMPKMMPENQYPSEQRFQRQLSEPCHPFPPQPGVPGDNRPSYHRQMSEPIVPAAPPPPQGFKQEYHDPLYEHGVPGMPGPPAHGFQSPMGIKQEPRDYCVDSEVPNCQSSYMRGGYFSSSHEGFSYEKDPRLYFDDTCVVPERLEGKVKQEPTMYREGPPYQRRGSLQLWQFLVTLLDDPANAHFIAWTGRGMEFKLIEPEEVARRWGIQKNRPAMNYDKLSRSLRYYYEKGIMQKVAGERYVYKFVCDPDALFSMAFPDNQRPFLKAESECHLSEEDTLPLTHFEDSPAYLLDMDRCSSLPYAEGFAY
Summary of the method: as §1

[12] = target: HSF1 (Homo sapiens, UniProt Q00613 1-529); details: protein: recombinant; tags: N-terminal GST; chain copies: 3; dsDNA, one strand shown
HSF1, sequence (Q00613 whole entry): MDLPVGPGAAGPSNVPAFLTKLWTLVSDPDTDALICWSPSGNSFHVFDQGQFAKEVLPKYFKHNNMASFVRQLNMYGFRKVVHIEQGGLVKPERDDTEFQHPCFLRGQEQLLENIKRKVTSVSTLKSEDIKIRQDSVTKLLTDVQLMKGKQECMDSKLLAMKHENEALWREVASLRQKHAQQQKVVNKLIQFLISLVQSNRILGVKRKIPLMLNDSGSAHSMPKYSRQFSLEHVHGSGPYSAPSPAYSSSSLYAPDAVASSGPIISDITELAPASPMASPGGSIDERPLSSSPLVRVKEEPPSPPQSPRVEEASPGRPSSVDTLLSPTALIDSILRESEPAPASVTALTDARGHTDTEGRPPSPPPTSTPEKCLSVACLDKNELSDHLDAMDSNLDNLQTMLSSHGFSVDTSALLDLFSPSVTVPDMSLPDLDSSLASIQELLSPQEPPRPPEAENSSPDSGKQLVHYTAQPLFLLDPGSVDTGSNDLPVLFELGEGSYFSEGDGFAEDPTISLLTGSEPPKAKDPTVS
Summary of the method: as §1

[13] = target: T8, SPIC (Homo sapiens, UniProt Q8N5J4 1-248); details: protein: recombinant; tags: N-terminal GST; dsDNA, one strand shown
T8 sequence: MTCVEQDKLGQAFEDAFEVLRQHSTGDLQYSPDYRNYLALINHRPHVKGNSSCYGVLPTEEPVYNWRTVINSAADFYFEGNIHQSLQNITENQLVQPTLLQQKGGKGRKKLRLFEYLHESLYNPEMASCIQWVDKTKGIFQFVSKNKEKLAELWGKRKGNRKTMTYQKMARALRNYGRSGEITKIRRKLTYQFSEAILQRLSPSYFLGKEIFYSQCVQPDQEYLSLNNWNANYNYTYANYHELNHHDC
Summary of the method: as §1

[14] = target: ELF4 (Homo sapiens, UniProt Q99607 1-663); details: protein: recombinant; tags: N-terminal GST; dsDNA, one strand shown
ELF4, sequence (Q99607 whole entry): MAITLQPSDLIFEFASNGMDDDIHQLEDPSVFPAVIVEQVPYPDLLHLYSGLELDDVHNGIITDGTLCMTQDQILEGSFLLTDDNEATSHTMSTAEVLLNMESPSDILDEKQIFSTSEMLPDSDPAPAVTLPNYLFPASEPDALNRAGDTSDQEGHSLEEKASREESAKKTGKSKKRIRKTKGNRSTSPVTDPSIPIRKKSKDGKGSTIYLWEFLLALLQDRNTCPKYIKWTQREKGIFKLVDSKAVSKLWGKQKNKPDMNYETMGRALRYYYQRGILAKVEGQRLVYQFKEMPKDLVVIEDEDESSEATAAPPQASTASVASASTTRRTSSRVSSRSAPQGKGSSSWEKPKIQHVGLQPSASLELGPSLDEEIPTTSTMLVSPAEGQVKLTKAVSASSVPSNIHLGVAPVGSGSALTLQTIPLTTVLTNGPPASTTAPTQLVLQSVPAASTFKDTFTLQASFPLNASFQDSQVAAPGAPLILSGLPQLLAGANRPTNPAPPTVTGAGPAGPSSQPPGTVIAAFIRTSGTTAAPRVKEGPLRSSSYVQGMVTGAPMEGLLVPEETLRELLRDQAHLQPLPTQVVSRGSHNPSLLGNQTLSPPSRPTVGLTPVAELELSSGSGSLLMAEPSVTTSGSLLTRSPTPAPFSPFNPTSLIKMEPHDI
Summary of the method: as §1

[15] = target: T9, ELK4 (Homo sapiens, UniProt P28324-2 1-405); details: protein: recombinant; tags: N-terminal GST; dsDNA, one strand shown
T9 sequence: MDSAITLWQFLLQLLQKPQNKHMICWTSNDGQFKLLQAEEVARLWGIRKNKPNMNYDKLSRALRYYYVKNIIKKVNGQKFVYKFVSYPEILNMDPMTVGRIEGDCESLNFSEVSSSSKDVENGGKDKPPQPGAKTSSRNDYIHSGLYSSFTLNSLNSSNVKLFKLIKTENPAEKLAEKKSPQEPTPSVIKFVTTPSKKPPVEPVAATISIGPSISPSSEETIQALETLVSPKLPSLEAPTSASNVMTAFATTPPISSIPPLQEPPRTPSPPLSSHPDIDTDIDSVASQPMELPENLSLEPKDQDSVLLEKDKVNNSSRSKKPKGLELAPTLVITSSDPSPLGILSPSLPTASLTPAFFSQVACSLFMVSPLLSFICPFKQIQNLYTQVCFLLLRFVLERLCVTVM
Summary of the method: as §1

[16] = target: T10, ETV2 (Homo sapiens, UniProt O00321 1-342); details: protein: recombinant; tags: N-terminal GST; dsDNA, one strand shown
T10 sequence: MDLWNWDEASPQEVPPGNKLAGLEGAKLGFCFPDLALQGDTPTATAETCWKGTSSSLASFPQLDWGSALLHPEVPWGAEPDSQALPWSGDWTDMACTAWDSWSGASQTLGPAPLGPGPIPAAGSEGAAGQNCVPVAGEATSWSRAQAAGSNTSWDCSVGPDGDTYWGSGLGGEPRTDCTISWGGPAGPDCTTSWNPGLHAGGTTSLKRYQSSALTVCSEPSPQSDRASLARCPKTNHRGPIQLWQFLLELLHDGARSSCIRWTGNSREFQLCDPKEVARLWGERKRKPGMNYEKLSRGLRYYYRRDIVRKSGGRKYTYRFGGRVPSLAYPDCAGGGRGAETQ
Summary of the method: as §1

[17] = target: T11, ELF3 (Homo sapiens, UniProt P78545 1-371); details: protein: recombinant; tags: N-terminal GST; dsDNA, one strand shown
T11 sequence: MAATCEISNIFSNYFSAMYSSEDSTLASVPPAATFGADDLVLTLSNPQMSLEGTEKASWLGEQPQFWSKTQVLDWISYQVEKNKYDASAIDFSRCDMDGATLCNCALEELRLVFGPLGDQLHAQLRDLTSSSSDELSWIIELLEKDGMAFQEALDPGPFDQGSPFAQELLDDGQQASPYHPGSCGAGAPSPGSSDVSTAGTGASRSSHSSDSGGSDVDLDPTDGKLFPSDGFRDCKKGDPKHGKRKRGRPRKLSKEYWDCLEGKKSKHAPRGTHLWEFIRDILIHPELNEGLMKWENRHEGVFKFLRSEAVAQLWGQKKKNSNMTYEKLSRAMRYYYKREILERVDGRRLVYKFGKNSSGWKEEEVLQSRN
Summary of the method: as §1

[18] = target: CRX (Homo sapiens, UniProt O43186 1-299); details: protein: recombinant; tags: N-terminal GST; dsDNA, one strand shown
CRX, sequence (O43186 whole entry): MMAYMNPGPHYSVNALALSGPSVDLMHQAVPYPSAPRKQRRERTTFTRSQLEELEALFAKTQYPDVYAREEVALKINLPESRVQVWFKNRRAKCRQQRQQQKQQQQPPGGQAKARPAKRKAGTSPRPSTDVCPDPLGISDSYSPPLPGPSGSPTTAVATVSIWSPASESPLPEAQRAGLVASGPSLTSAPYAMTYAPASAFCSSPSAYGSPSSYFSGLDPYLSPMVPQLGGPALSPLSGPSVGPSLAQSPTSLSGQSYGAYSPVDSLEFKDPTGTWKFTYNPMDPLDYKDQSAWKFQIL
Summary of the method: as §1

[19] = target: ETV1 (Homo sapiens, UniProt P50549 1-477); details: protein: recombinant; tags: N-terminal GST; dsDNA, one strand shown
ETV1, sequence (P50549 whole entry): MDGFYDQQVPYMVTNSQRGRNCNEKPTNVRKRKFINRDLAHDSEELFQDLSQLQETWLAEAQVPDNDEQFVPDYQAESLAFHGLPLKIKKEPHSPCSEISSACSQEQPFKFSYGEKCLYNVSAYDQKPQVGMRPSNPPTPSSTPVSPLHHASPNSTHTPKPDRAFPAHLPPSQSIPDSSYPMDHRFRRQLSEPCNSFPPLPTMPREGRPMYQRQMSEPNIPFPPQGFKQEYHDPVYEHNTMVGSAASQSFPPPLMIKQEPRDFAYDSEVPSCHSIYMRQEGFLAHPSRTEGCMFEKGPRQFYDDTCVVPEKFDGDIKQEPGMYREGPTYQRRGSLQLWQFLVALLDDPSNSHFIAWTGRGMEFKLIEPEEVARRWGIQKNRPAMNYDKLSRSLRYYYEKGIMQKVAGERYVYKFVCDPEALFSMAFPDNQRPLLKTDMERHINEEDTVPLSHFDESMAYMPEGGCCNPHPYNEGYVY
Summary of the method: as §1

For CTCGAC, the binding signal [1] was 1.49 fold enrichment (6-mer frequency, TF over GST control), the binding signal [2] was 1.47 fold enrichment (6-mer frequency, TF over GST control) and the binding signal [3] was 1.53 fold enrichment (6-mer frequency, TF over GST control). For the same sequence, the binding signal [4] was 1.47 fold enrichment (6-mer frequency, TF over GST control), the binding signal [5] was 1.53 fold enrichment (6-mer frequency, TF over GST control) and the binding signal [6] was 1.46 fold enrichment (6-mer frequency, TF over GST control). For the same sequence, the binding signal [7] was 1.34 fold enrichment (6-mer frequency, TF over GST control), the binding signal [8] was 1.33 fold enrichment (6-mer frequency, TF over GST control) and the binding signal [9] was 1.36 fold enrichment (6-mer frequency, TF over GST control). For the same sequence, the binding signal [10] was 1.41 fold enrichment (6-mer frequency, TF over GST control), the binding signal [11] was 1.47 fold enrichment (6-mer frequency, TF over GST control) and the binding signal [12] was 1.77 fold enrichment (6-mer frequency, TF over GST control). The binding signal [13] was 1.58 fold enrichment (6-mer frequency, TF over GST control), the binding signal [14] was 1.58 fold enrichment (6-mer frequency, TF over GST control) and the binding signal [15] was 1.49 fold enrichment (6-mer frequency, TF over GST control). For the same sequence, the binding signal [16] was 1.39 fold enrichment (6-mer frequency, TF over GST control), the binding signal [17] was 1.31 fold enrichment (6-mer frequency, TF over GST control) and the binding signal [18] was 1.32 fold enrichment (6-mer frequency, TF over GST control). For the same sequence, the binding signal [19] was 1.58 fold enrichment (6-mer frequency, TF over GST control).
